Assay results from PMC4336329 (PLoS ONE, 2015).
Among all 310,000 compounds or so, about 14,000 (4.5%) showed an effect of 50% or more. Effects have a minus sign here. The list comes from a sample in which strong results are over-represented; it also holds similar structures and randomly drawn compounds.

Target: human ether-à-go-go-related gene (hERG) potassium channel (human, UniProt Q12809)
Test: primary screen, population patch clamp on CHO cells stably expressing hERG; higher = less effect of the substance
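Also: peak tail current of the secondary pulse compared with the same well before compound.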

Sequence of human ether-à-go-go-related gene (hERG) potassium channel (Q12809 whole entry, looked up): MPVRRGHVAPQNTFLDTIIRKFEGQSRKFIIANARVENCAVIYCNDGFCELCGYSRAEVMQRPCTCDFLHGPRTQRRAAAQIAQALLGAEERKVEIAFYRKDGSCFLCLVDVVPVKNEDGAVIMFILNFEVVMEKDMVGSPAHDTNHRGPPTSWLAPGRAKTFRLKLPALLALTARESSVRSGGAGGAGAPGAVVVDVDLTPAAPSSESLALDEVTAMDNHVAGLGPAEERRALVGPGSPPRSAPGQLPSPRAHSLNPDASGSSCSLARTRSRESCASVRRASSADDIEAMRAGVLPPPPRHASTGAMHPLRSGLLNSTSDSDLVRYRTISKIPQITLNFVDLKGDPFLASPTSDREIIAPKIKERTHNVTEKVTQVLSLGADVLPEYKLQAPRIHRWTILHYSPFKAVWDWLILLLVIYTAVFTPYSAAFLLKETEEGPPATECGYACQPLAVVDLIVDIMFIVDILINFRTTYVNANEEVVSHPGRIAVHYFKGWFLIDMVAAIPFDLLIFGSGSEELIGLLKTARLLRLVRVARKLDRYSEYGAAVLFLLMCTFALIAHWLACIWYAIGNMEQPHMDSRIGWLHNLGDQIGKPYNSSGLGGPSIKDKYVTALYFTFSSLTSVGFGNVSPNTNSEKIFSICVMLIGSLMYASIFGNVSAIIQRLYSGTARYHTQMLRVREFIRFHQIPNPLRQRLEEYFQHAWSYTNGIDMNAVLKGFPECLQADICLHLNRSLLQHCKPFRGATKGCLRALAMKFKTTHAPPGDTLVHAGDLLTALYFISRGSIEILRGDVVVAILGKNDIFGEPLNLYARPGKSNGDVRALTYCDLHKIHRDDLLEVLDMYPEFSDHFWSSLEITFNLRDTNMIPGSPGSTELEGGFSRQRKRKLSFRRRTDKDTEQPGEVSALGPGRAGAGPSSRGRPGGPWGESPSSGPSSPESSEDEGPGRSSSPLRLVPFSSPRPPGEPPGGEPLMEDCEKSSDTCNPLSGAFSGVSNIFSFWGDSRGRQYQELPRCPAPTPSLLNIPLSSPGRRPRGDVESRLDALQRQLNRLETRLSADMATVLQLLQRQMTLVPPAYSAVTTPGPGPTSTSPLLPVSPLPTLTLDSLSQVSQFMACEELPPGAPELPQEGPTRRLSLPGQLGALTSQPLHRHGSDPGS

| Structure (SMILES) | hERG current change (%, negative = inhibition) at 10uM |
| --- | --- |
| Cc1ccc(OCC(=O)Nc2ccccc2F)cc1 | -0.548% |
| COc1ccc(N2CCN(C(=O)CCN3C(=O)C4C5C=CC(C5)C4C3=O)CC2)cc1 (stereo not shown) | -0.214% |
| O=C(Nc1ccccc1)N(CCCN1CCOCC1)Cc1ccccc1F | -20.6% |
| Fc1ccc(N2CCN(Cc3cn[nH]c3-c3ccccc3)CC2)cc1 | -59.2% |
| COc1ccc(OCc2cc(C(=O)NCC(C)(C)N3CCOCC3)no2)c(Cl)c1 | -31.8% |
| COc1ccc(-c2oc3cccnc3c2C#CCO)cc1 | 9.84% |
| CCOC(=O)c1cnc2ccc(C(=O)OC)cc2c1Nc1ccc(C(=O)O)cc1.Cl | 5.66% |
| O=C(CSC1=NCCS1)Nc1ccc(S(=O)(=O)NC2CCCCC2)cc1 | -8.65% |
| O=C1c2ccc3c4c(ccc(c24)C(=O)N1c1cccc(O)c1)C(=O)N(c1cccc(O)c1)C3=O | 8.86% |
| COC1=CC(=O)OC12CCCCC2 | 8.91% |
| CN(C)S(=O)(=O)c1cccc(C(=O)Nc2ccc(S(=O)(=O)N3CCCC3)cc2)c1 | 25.5% |
| CC(C)(C)c1ccc(C(=O)N2CCC(C(=O)NC3CC3)CC2)cc1 | -2.74% |
| COCCCN=Cc1c(C)[nH]n(-c2ccc(Br)c(C)c2)c1=O | -9.32% |
| CCc1nc(SCC(=O)N2c3ccccc3CC2C)c2c(C)c(C)sc2n1 (stereo not shown) | -5.78% |
| N=c1c2c3c(sc2ncn1CCCN1CCOCC1)CCCCC3 | -51.2% |
| OC(COc1ccc2cc(Br)ccc2c1)CN1CCOCC1 (stereo not shown) | -48.4% |
| Cn1cc(CN2CCC(n3nccc3NC(=O)CCc3ccccc3)CC2)cn1 | 16% |
| CC1=C(C(=O)Nc2ccccc2)C(c2ccco2)C(C#N)=C(SCC(=O)Nc2cccc(C)c2C)N1 (stereo not shown) | 17.9% |
| CC(C(=O)Nc1nc2ccccc2s1)n1cc([N+](=O)[O-])cn1 (stereo not shown) | -69.5% |
| COC(=O)C1=CN(Cc2ccccc2)C=C(C(=O)OC)C1c1cc(F)ccc1F | -12.6% |

| Structure (SMILES) | hERG current change (%, negative = inhibition) at 10uM |
| --- | --- |
| COc1ccc(CN2CCOCCOCCN(Cc3ccc(OC)cc3)CCOCCOCC2)cc1 | -77.3% |
| Cc1ccc(C)c(OCC(O)CN2CCN(CCN3C(=O)c4cccc5cccc(c45)C3=O)CC2)c1.Cl (stereo not shown) | -67.3% |
| O=C(CCc1ccncc1)NC1CCCc2c1cnn2-c1ccc(F)cc1F (stereo not shown) | -12.5% |
| O=C(NCC(=O)N(CCN1CCOCC1)C(C(=O)NC1CCCC1)c1cccnc1)c1cccs1 (stereo not shown) | 13.1% |
| COc1ccccc1NC(=O)CSc1nnc(CC(=O)Nc2ccccc2F)n1C | 11.4% |
| COc1ccccc1/C=C1\SC(=S)N(CCC(=O)N2CCCCC2CCO)C1=O (stereo not shown) | 16.7% |
| Cc1ccc(NC2(C(F)(F)F)N=C(c3ccccc3)NC2=O)nc1 (stereo not shown) | 18.4% |
| Cc1ccn2c(CNCCCn3cccn3)c(C(=O)N3CCCCCC3)nc2c1 | -23.4% |
| CCN(Cc1ccc(O)cc1)CC1CCCN(CCc2cccc(F)c2)C1 (stereo not shown) | -71.1% |
| CCOc1ccc2[nH]c3nc(SCC(=O)NC4CCCC4)nnc3c2c1 | 14.1% |
| CCN(CCn1cccn1)Cc1cn[nH]c1-c1ccc(-c2ccccc2)cc1 | 9.21% |
| CC(C)C1CC(CCNCc2ccc(N(C)C)cc2)(c2ccccc2)CCO1 (stereo not shown) | -24.6% |
| Cc1ccccc1C(=O)c1cccn1CC(=O)NCCCN1CCCCC1 | -41.9% |
| O=[n+]1c2c(n([O-])c3cc(Br)ccc31)CCC2 | -2.98% |
| Cc1ccc(COC(=O)c2cc(S(=O)(=O)N3CCCCC3)ccc2N2CCOCC2)cc1 | -13.9% |
| Cc1nc2ccccc2c(=O)n1NC(=O)C1CC1 | 16.3% |
| CC(C)CCn1c(=O)c2ccccc2n2c(CCC(=O)NCC3CCCO3)nnc12 (stereo not shown) | -1.79% |
| O.c1ccc2c(CN3CCN(C4CCCCC4)CC3)c[nH]c2c1 | -18.2% |
| CN(C)CCCNC(=O)/C(=C\c1ccc(-c2cccc([N+](=O)[O-])c2)o1)NC(=O)c1ccccc1 | -81.2% |
| CCOC(=O)c1sc(=NC(=O)COc2ccc(Cl)cc2)n(C)c1C | 3.44% |

| Structure (SMILES) | hERG current change (%, negative = inhibition) at 10uM |
| --- | --- |
| Cc1cccc(NC(=O)/C(=C\c2ccco2)NC(=O)c2ccccc2)c1 | -22.4% |
| COc1ccc(/C=C(\NC(=O)c2cccs2)C(=O)Nc2cccc3ccccc23)cc1OC | -7.06% |
| Cc1cc(C)cc(NC(=O)NCC(O)COc2ccc([N+](=O)[O-])cc2)c1 (stereo not shown) | -42.3% |
| N#Cc1c(F)cccc1N1CCC(C#N)CC1 | 8.29% |
| COc1ccc(N2C(=S)N(C(=O)c3ccccc3)C(=Nc3ccccc3)C2=Nc2ccccc2)cc1 | -3.16% |
| CCC(=O)Nc1ccc(N2CCOCC2)c(S(=O)(=O)Nc2ccc(Cl)cc2)c1 | -25.2% |
| COc1ccccc1-c1nnc(C2CCN(S(=O)(=O)c3cccc([N+](=O)[O-])c3)CC2)o1 | -57.6% |
| CCCN(Cc1nnc(-c2cccs2)o1)C(=O)c1cccc(S(=O)(=O)N2CCOCC2)c1 | -25.3% |
| CCOC(=O)c1c(NC(=O)CSc2nnc(-c3ccccc3)o2)sc(C(C)=O)c1C | 5.01% |
| CN1C[C@H](C(=O)N[C@]2(C)O[C@@]3(O)[C@@H]4CCCN4C(=O)[C@H](Cc4ccccc4)N3C2=O)CC2c3cccc4[nH]cc(c34)C[C@H]21.O=C(O)C(O)C(O)C(=O)O (stereo partly shown) | 2.03% |
| CCOc1ccc(NC(=O)C(=O)NCCN2CCN(C(=O)c3ccc(C)cc3)CC2)cc1 | -75.2% |
| CCOC(=O)c1c(NC(=O)c2cccs2)sc2c1CCCC2 | 15.6% |
| O=P(O)(OCc1ccccc1)OCc1ccccc1 | 12.1% |
| O=C1CN(S(=O)(=O)c2cccc(Cl)c2Cl)c2ccccc2N1 | 3.58% |
| COc1ccc(C(=O)C23CN4CN(CN(C4)C2)C3)cc1 | 4.01% |
| COc1cccc(OC)c1C(=O)NNS(=O)(=O)c1ccc2ccccc2c1 | -5.2% |
| Cc1ccc(C2=NN(C(=O)CCC(=O)O)C(c3ccc4c(c3)OCO4)C2)cc1 (stereo not shown) | -2.17% |
| CC(=O)c1c(CSc2ccccc2)oc2ccc(O)c(CN(C)C)c12.Cl | -70.8% |
